In the library only some 2.7% were active in any assay of this set; here they are far more common.
Shn3 3UTR inh = reduces Shn3 3'UTR luciferase signal in osteoblasts | 360,000 compounds, 0.52% hits | Clone20 osteoblast Shn3 3'UTR firefly luciferase, 24 h | AID 588674 | inhibition, % at 12.5 µM;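 active means mean inhibition of at least 75% with every replicate also reaching 75%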;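 further: 0% = median of neutral control wells and 100% = pilot-screen positive control compound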
KKLEB cytotox = CF airway cell cytotoxicity counter-screen; KKLEB CF airway cells viability, ATPlite luminescence, overnight; hits give low values; cells stimulated with P. aeruginosa culture filtrate; activity change (cytotoxicity), % at 5 µM; 360,000 compounds, 0.36% hits;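 active means corrected activity change at or below -50% at 5 µM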
Peg3 prom inh = Peg3 promoter activity inhibition; HeLa PEG-Prom luciferase reporter, luminescence, overnight; inhibition, % at 20 µM; 360,000 compounds, 1.7% hits; AID 588405;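 active means inhibition of at least 50% at 20 µM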
CF NFkB inh = blocks PAF-induced NF-kB reporter in cystic fibrosis cells | KKLEB NF-kB-GFP reporter, GFP fluorescence overnight | inhibition, % at 5 µM | 360,000 compounds, 0.86% hits | AID 588850;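 active means at least 50% inhibition at 5 µM, scaled per plate between neutral and stimulator controls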;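 further: PAF is a Pseudomonas aeruginosa culture filtrate used as stimulus; plate controls were PAF-stimulated DMSO wells for no effect and unstimulated DMSO wells for full effect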
MITF TRPM1 inh = reduces MITF-dependent TRPM1 promoter luciferase signal. SK-MEL-5 TRPM1 promoter luciferase, 24 h. inhibition, % at 12.5 µM. 330,000 compounds, 0.83% hits. AID 488899;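 active means mean inhibition across replicates of 60% or more, whatever share of single replicates reaches that level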
HIF-2a block = inhibitors of HIF-2a | 786-0 RCC cells HIF-2a reporter, luciferase luminescence, overnight | inhibition, % at 18.8 µM | 360,000 compounds, 0.72% hits | AID 624352;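 active means inhibition of the luminescence signal of 40% or more relative to plate controls, in a single-dose primary screen at 18.75 µM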
* hit, by the source's call; . = no result given.

SMILES | Shn3 3UTR inh | KKLEB cytotox | Peg3 prom inh | CF NFkB inh | MITF TRPM1 inh | HIF-2a block
CCN(CC)CCC(=O)Nc1cccc2c1C(=O)c1ccccc1C2=O | -18.9 | -1.1 | 106.9* | -121.6 | 70.9* | 34.1
O=C(Nc1ccc(F)cc1)Nc1nnc(-c2ccncc2)s1 | -5.5 | -47.7 | -13.0 | 84.6* | -15.2 | -43.3
CN(C)c1ccc(CCc2ccc(N)cc2)cc1 | 32.3 | 12.1 | -59.6 | 5.8 | 43.1 | 82.6*
O=C(/C=C/Nc1ccccc1F)c1cccs1 | -64.4 | -28.0 | -43.5 | -5.7 | 11.9 | -25.4
Nc1ccc(C23CC4CC(CC(CO)(C4)C2)C3)cc1 | -4.5 | -3.0 | -35.6 | -7.2 | -1.9 | -2.1
O=c1c2ccccc2nc2c3ccccc3cnn12 | -14.0 | -11.8 | -170.3 | -142.9 | -45.9 | -283.3
Cc1ccc(NS(=O)(=O)c2cc(NC(=O)c3ccc4c(c3)NC(=O)CS4)ccc2Cl)c(C)c1 | 14.2 | 7.2 | 52.0* | -15.8 | -2.7 | 34.3
OCc1ccccc1-c1nc(NCc2ccccc2)nc2ccsc12 | -15.5 | -28.2 | -1.6 | 36.1 | . | -6.5
Cc1cccc(C)c1NC(=O)CN(Cc1ccccc1)Cc1ccccc1 | 17.6 | 9.1 | 23.4 | -22.9 | . | 12.1
CC(C)(C)C1=CC(=Nc2ccccc2N)C=C(C(C)(C)C)C1=O | 3.8 | -0.8 | 12.1 | -0.5 | 0.9 | 11.1
Cc1ccc(S(N)(=O)=O)cc1 | -3.6 | -13.4 | -8.5 | -1.4 | 2.2 | 13.7
Cc1cccc(C)c1NC(=O)CN(C)C(=O)c1cccc(S(=O)(=O)N2CCN(c3ccc(F)cc3)CC2)c1 | 83.9 | 4.6 | 17.9 | -9.5 | 37.9 | 15.4
O=C1c2ccccc2C(=O)C1c1ccc2ccccc2n1 | 26.6 | -68.1* | 53.0* | -185.1 | 59.6 | -25.0
COc1cc(-c2ccc3sc(-c4ccsc4)c(C#CCO)c3c2)cc(OC)c1OC | 23.8 | 8.3 | 56.2* | 9.0 | -4.4 | -4.4
COc1ccc(C2NCCc3c2[nH]c2ccccc32)cc1CSc1nc2ccccc2s1 (stereo unspecified) | 6.2 | -23.3 | 92.4* | 16.1 | -2.7 | -18.4
COc1ccc(C#Cc2c(-c3ccc(OC)cc3)oc3ccc(-c4ccc(OC)cc4)cc23)cc1 | 1.5 | -23.8 | -4.5 | 21.1 | -3.2 | -0.5
CCCc1ccc(-c2cc(C(=O)N3CCN(c4ccccn4)CC3)c3ccccc3n2)cc1 | 26.5 | -75.6* | -40.2 | 12.3 | -15.8 | -121.9
COc1ccc2nc(C)cc(Nc3ccc(N4CCN(C)CC4)cc3)c2c1 | -16.7 | -8.1 | 110.8* | -58.2 | 97.4* | -47.4
NC(=S)NN=Cc1nccc2c(C(F)(F)C(F)(F)C(F)(F)F)cccc12 | 82.8 | -19.5 | 36.6 | 37.8 | . | -88.7
COc1cc(/C=C2\CCC/C(=C\c3ccc(O)c(OC)c3)C2=O)ccc1O | 14.4 | -15.7 | 105.0* | -10.8 | 13.3 | 81.0*
CCC[C@@H](CN1CCC[C@H]1CN1C(N)=NC[C@@H]1Cc1ccccc1)N1C[C@@H]([C@H](C)CC)N(CCCC2CCCC2)C1=N | 93.0* | -19.4 | 7.4 | 23.4 | 28.9 | 2.6
O=C1c2ccccc2C(=O)c2[nH]c(=O)[nH]c21 | 70.5 | -41.8 | 81.8* | 95.7* | 100.5* | 7.1
CC1(Cc2ccccc2OC(F)(F)F)C(=O)Nc2c(Cl)ccc(Cl)c21 (stereo unspecified) | 2.8 | 1.0 | 31.8 | 6.9 | . | 11.9
CCCC(=O)NC(c1ccco1)c1cc([N+](=O)[O-])c2cccnc2c1O (stereo unspecified) | 1.4 | -10.9 | 37.7 | 57.2* | -4.4 | 11.3
C#CCOCCOCCOCCNc1nc(N2CCN(C(=O)CCCCCCCCCCNC(=O)Cn3cc(CCCCCN)nn3)CC2)nc(N2CCN(C(=O)CCCCCCCCCCNC(=O)Cn3cc(C[C@@H](C)O)nn3)CC2)n1 | -18.0 | 7.1 | 26.6 | 13.9 | -6.1 | -7.2
SMILES | Shn3 3UTR inh | KKLEB cytotox | Peg3 prom inh | CF NFkB inh | MITF TRPM1 inh | HIF-2a block
O=c1c(-c2ccccc2)nc2ccccc2n1C(c1ccccc1)c1nc2ccccc2[nH]1 (stereo unspecified) | . | . | . | . | . | -60.8
NNC(=O)c1ccc(N2CCc3ccccc32)c([N+](=O)[O-])c1 | -11.7 | 8.0 | 2.1 | -26.1 | 7.4 | 24.3
CCN(CC)C(=O)C1=C(C)N(Cc2ccc(C(C)(C)C)cc2)C(=O)C(CC(=O)NCc2cccs2)C1 (stereo unspecified) | -3.6 | -11.0 | 6.0 | 7.4 | . | -26.2
COC(=O)C1=C(C)N(Cc2ccccc2)C(=NCc2cc(OC)c(OC)c(OC)c2)N[C@H]1c1ccc(Br)cc1 | 10.5 | -30.4 | 105.7* | 40.1 | 54.9 | -3.5
O=C(O)c1cccc(N/N=C/c2ccc(OC(F)(F)F)cc2)c1 | 28.8 | 4.4 | 14.0 | -3.8 | 73.6* | 16.6
Cc1ccc(S(=O)(=O)N2C[C@@H](C)[C@]3(C2)[C@H](O)[C@H](OC(=O)Nc2cccs2)C[C@H]2C(=O)N(c4ccccc4)C(=O)[C@H]23)cc1 | -74.8 | 5.8 | -29.7 | 39.9 | . | 21.4
C[N+]1(C)CC[C@H](OC(=O)[C@@](O)(c2ccccc2)C2CCCC2)C1 | 2.1 | -66.8* | -3.8 | -26.3 | -0.3 | -8.8
O=C1Nc2cc(C(=O)NCCCN3CCOCC3)ccc2S/C1=C/c1cccc(Cl)c1 | 10.1 | -10.9 | 106.7* | -5.0 | -8.9 | -1.7
CC(=O)Nc1ccc(NC(=O)Cc2ccc(-c3ccccc3)cc2)cc1 | -4.3 | -6.8 | 1.7 | -6.8 | 2.3 | 3.4
O=C(O)c1ccc(Nc2nc3ccccc3nc2NS(=O)(=O)c2cccs2)cc1 | -29.2 | 5.7 | 7.6 | -6.8 | -12.3 | -2.2
COc1ccc(C(=O)NCCN2CCCC2)cc1 | -4.7 | 10.1 | 17.9 | -10.5 | 3.7 | 15.8
CCCCCCCNC(=O)C1(CC2CC(c3ccc(Cl)cc3)=NO2)CCNCC1 (stereo unspecified) | 2.3 | -19.2 | 111.0* | 25.4 | 88.4* | -2.3
CC(C)(C)C(=O)N1CCN(c2ccnc3cc(Cl)ccc23)CC1 | 20.3 | -4.3 | 23.6 | 15.8 | 12.0 | 29.3
COc1ccc(Cl)cc1CC1(C)C(=O)Nc2ccc(S(=O)(=O)NC3CCCCC3)cc21 (stereo unspecified) | 21.1 | -11.3 | 23.3 | 13.9 | . | 25.5
O=C1C=C(N2CCN(c3ccccn3)CC2)C(=O)c2c(O)ccc(O)c21 | -4.2 | -10.5 | 0.1 | 38.0 | 91.9* | 1.3
CC(C)Cn1c(N)c(C(=O)COC(=O)c2cnc(Cl)c(Cl)c2)c(=O)n(C)c1=O | -19.1 | -15.5 | 74.2* | 8.2 | 22.5 | 7.7
CCOc1ccccc1C(=O)NC(C(=O)OCn1nnc2ccccc2c1=O)C(C)C (stereo unspecified) | 4.2 | -17.6 | 4.9 | 17.2 | . | 14.6
O=C(CCl)c1cc2c3c(c1)CC(=O)N3CCC2 | 8.2 | 8.6 | 81.0* | 19.6 | 44.0 | -6.9
CCN1c2ccccc2NC2C1C(C(C)=O)C(=O)N2c1ccc(Cl)cc1 (stereo unspecified) | 13.3 | 3.4 | 7.8 | -9.8 | 64.5* | 3.0
COc1cc2c(-c3ccc(O)cc3)nc3c(c(C)nn3-c3ccccc3)c2cc1OC | 26.2 | -27.4 | 76.6* | -40.2 | 13.1 | 20.6
CCOC(=O)c1ccccc1NC(=O)COC(=O)CCCOc1ccccc1 | 5.6 | 2.2 | 13.3 | -1.9 | 4.9 | 3.7
CCCCNC(=O)C1(C)CCN1Cc1ccc(C(=O)OCC)cc1 (stereo unspecified) | 5.7 | -7.4 | 6.7 | -2.2 | . | 2.2
